# Screening results (PubChem)
# RORgamma inh – ROR gamma (mouse) transcription inhibition; Drosophila S2 Gal4-RORgamma UAS-luciferase reporter, 20 h; AID 2551; P51450; 310,000 compounds, 5.4% hits; Potency, µM (doses to about 53.6 µM), inactives show at the top dose activity change, negative = inhibition, hits mostly inhibitors; also: potency is read from the fitted curve at half-maximal effect; % is scaled to controls: 0 for no effect and ±100 for the full control effect; nearly all actives have a fitted effect of over 60% in size
#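 Luciferase reporter read in Schneider cells carrying Gal4-RORγ (mouse) and UAS-Photinus luciferase; cells given compound 1 h before 700 uM copper sulfate induction, then incubated 20 h at ambient temperature.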
# CtBP-E1A blk – inhibitors of CtBP/E1A interaction; AlphaScreen GST-E1A/His-CtBP binding, 1536-well; stronger effect = lower value; activity change, % (no concentration beside the values); 340,000 compounds, 0.49% hits; in the data active = activity change below about -65%; inconclusive = mostly about -30% to -63%; also: % is scaled to controls: 0 for no effect and ±100 for the full control effect
#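 GST-E1A and His-tagged CtBP (125 nM each as 5X stock) were preincubated with pin-transferred compound for 2 h at 37 °C in the dark, then glutathione donor and nickel acceptor beads were added for 1 h before AlphaScreen reading.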
# Six1-Eya2 inh – blocks human Six1 binding to Eya2; AlphaScreen GST-Six1/His-Eya2 binding, biochemical; stronger effect = lower value; activity change, % (no concentration beside the values); 360,000 compounds, 0.56% hits; AID 651725; in the data active = activity change below about -65%; inconclusive = mostly about -30% to -63%; also: % is scaled to controls: 0 for no effect and ±100 for the full control effect
# Target sequence (O00167 whole entry, looked up): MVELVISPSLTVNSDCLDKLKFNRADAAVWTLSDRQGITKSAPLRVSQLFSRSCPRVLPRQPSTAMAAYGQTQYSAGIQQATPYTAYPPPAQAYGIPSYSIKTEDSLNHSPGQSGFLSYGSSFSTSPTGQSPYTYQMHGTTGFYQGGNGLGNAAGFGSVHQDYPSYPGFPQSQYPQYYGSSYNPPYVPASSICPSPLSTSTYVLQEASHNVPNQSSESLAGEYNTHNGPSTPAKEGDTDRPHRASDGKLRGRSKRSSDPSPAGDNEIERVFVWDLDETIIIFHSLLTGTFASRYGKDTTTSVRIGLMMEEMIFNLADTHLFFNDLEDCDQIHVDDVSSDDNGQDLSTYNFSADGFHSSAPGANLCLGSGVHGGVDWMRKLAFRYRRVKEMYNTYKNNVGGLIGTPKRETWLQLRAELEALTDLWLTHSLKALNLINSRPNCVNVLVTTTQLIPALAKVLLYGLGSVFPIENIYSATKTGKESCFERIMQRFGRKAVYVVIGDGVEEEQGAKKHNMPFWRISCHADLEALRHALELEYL
# Target sequence (Q15475 whole entry, looked up): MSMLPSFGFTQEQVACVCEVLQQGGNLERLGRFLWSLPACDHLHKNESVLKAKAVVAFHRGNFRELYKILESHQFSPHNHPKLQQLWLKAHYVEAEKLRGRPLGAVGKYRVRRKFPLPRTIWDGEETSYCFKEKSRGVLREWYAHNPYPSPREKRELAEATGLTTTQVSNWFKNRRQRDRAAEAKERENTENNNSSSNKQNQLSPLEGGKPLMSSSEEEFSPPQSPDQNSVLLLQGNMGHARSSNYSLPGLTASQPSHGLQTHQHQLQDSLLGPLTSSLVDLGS
#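 GST-Six1 + His-Eya2 (5X stock: 250/500 nM); Tris pH 8.0, 300 mM NaCl, 0.05% BSA, 0.02% Tween 20; GSH donor/Ni acceptor beads; 1 h 37 °C dark; AlphaScreen readout.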
# p53 reactivation – restores transcriptional activity of mutant p53. H1299 p53-A138V BP100-luciferase reporter, luminescence, 24 h. Potency, µM (titrated, usually from 92.2 µM), inactives show at the top dose activity change, positive = activation, hits mostly activators. 320,000 compounds, 0.063% hits. AID 504706; also: potency is read from the fitted curve at half-maximal effect; % of control where 0% means no effect; nearly all actives have a fitted effect of over 45% in size
#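 p53-null H1299 cells stably carrying temperature-sensitive p53-A138V and a BP100-luciferase reporter were pinned with compounds (4-point, 1:5 series) and held 24 hrs at 37 deg C. Luminescence was read 10 min after detection reagent.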
# VP16 counter – counter-screen for ROR gamma inhibitors: Gal4-VP16 reporter; Potency, µM (titrated, usually from 53.6 µM), inactives show at the highest dose activity, negative = inhibition, actives largely listed as inhibitors; AID 2546; Drosophila S2 Gal4-VP16 UAS-luciferase, luminescence, 20 h; 310,000 compounds, 3.5% hits;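 also: Gal4-VP16 expression switched on by copper sulfate through the metallothionein promoter; potency is read from the fitted curve at half-maximal effect; % is scaled to controls: 0 for no effect and ±100 for the full control effect; nearly all actives have a fitted effect of over 50% in size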
# * marks the source's active call; other numbers are inactive results; ? = inconclusive; . = no result given; [ ] = remark or other dose. A selection: hits, their analogues and other compounds. The true share with any hit is near 5.4%. Unless noted, calls follow the shape of the dose curve; as a rule, active = well fitted curve in the direction sought with a large enough effect; inconclusive = small, poorly fitted or top-dose-only effect, or another doubt; inactive = no such curve, though single readings can be large; an effect the other way counts as inactive or inconclusive.
SMILES,RORgamma inh,CtBP-E1A blk,Six1-Eya2 inh,p53 reactivation,VP16 counter
CSCc1cc(N2CCCC2)nc(-c2ccccc2)n1,?,13,23,1%,10%
O=C(N/N=C\c1cc(Br)cs1)c1ccncc1,1.6µM*,.,-12,3%,2.8µM*
CN(C)CCSc1nnc(-c2ccccc2)o1,-41%,0,-10,?,-10%
CC(NC(=O)c1ccccc1F)C12CC3CC(CC(C3)C1)C2 (configuration not stated),.,9,5,-6%,.
COc1ccccc1/C=N/NC(=O)Cn1cnc([N+](=O)[O-])n1,-18%,5,-1,1%,-6%
COc1c(C(=O)NCCSC(C)(C)C)ccc2ccccc12,2.2µM*,10,-15,27%,0%
Cc1cccc(CC2S/C(=N/c3ccccn3)NC2=O)c1 (configuration not stated),1.3µM*,0,-7,12%,?
CN(C)CCCN(C(=O)c1ccc(S(=O)(=O)N2CCc3ccccc3C2)cc1)c1nc2ccc(F)cc2s1,?,-13,6,12%,11µM*
CCOc1ccc2nc(N3C(=O)/C(=C/c4ccc(Cl)cc4)NC3=S)sc2c1,1.1µM*,-10,-14,?,1.6µM*
Cn1ncc2c(NNC(=O)c3ccc(Cl)c(Cl)c3)ncnc21,0.32µM*,-3,-1,11%,1.1µM*
Clc1ccc2c(N/N=C/c3cccc(Br)c3)ccnc2c1,-117%,-6,0,-10%,?
S=c1sscc1-c1ccccc1,.,-81*,-70*,.,.
CN(Cc1ccco1)C(=O)CN1C(=O)NC2(CCCCC2)C1=O,.,.,3,10%,.
CCCc1ncc(C(O)(c2ccccc2)c2ccccc2)n1C,14µM*,0,1,6%,-1%
O=C(CNC(=O)c1cccs1)N/N=C/c1ccc(O)cc1O,34%,?,-86*,5%,-7%
O=c1[nH]c2cc(Cl)ccc2n1-c1ccccc1,15%,3,2,-7%,-3%
CCOc1cc(NC(=S)Nc2ccccc2OC)c(OCC)cc1NC(=O)c1ccccc1C,1.8µM*,?,-30,-1%,2.2µM*
Cc1cc(C)n2nc3nc4c(cc3c2n1)CCCC4,8%,-21,-19,?,17%
O=C(Nc1nnc(-c2ccncc2)o1)c1cccc(N2C(=O)CCC2=O)c1,-26%,-3,?,-2%,10%
COc1ccc(CCNC(=O)COC(=O)C2CC2)cc1OC,.,6,1,6%,.
S=C(Nc1ccc(Oc2ccccc2)cc1)NC1CCCC1,5µM*,-3,1,?,5µM*
COCCn1c(C)cc(C(=O)CSc2nc(C)c(C)c(C)n2)c1C,7%,-12,-3,0%,1%
O=C(Nc1nnc(C2=COCCO2)o1)c1cccc(C(F)(F)F)c1,0.56µM*,-3,-15,-13%,0.32µM*
COc1cccc(C(=O)Nc2nc3c(s2)CN(C)CC3)c1,15%,0,7,3%,13µM*
Cc1ccc(CNC(=O)C2CCC(=O)N(C3CC3)C2)cc1 (configuration not stated),-19%,-6,2,8%,-7%
SMILES,RORgamma inh,CtBP-E1A blk,Six1-Eya2 inh,p53 reactivation,VP16 counter
Oc1ccccc1-c1nnc(COc2ccccc2)o1,10µM*,9,2,?,?
O=c1[nH][nH]c2c1[C@H](CCc1cccc(Cl)c1)O[C@H](C1CCCC1)C2,.,-4,-11,.,.
COc1ccccc1CCC(=O)N(Cc1ccccc1)c1c(N)n(Cc2ccccc2)c(=O)[nH]c1=O,-1%,4,1,28%,-1%
Cc1cc([N+](=O)[O-])nn1Cc1ccc(C(=O)N/N=C/c2ccc(F)cc2)cc1,6%,-6,0,2%,7%
O=C(CO/N=C\c1ccccc1)Nc1ccccc1C(=O)N1CCOCC1,?,4,-1,2%,-7%
COc1ccccc1N1CCN(C(=S)NC(=O)/C=C/c2ccccc2)CC1,0.89µM*,0,19,11%,7.1µM*
Cc1nc2ccccc2n1CCc1nc2c3ccccc3nc(=S)n2[nH]1,3.5µM*,-11,-10,-4%,10µM*
CCO[C@H]1OC(C(N)=O)=C[C@@H](C2CC2)[C@@H]1CCCO,.,4,3,.,.
COC(=O)N/N=C1\CCCc2ccccc21,20%,8,13,8%,1%
CCOc1ccc(-c2c[n+]3c(n2-c2ccccc2)CCCCC3)cc1,?,-4,3,-8%,3.5µM*
CCN(CCCn1c(=S)[nH]c2ncccc2c1=O)c1ccccc1,1.4µM*,-6,4,3%,4µM*
CCOc1ccccc1C=NNC(=O)c1cccc2ccccc12,.,3,4,.,.
CC(C)n1nc(C(=O)Nc2nc3ccccc3[nH]2)c2ccccc2c1=O,1.8µM*,-21,-15,-2%,?
C/C(=N\Nc1ccccn1)c1ccc(N2CCOCC2)cc1,7.1µM*,-3,-11,2%,?
COC(=O)C(Cc1ccc(O)cc1)NC(=O)C(C)NC(=O)c1ccc(C(C)(C)C)cc1 (configuration not stated),11%,6,12,0%,-4%
COc1ccc(NC(=O)N2CCCC3(CCN(C(=O)c4cnccn4)CC3)C2)cc1,-3%,.,.,.,4%
Fc1ccccc1/C=N/n1cc(-c2ccccc2)[nH]c1=S,1.4µM*,-23,-21,17%,8.9µM*
COCCn1c(C)cc(C(=O)CSc2nnc3ccccn23)c1C,3.2µM*,3,13,1%,?
CC1(C(=O)NC2CCc3ccccc32)CCN1CCc1ccccc1 (configuration not stated),.,0,-25,.,.
C[C@H](NC(=O)c1nc[nH]c1C(=O)N1CCNCC1)C(=O)OCc1ccccc1,.,1,-1,11%,.
COc1ccc(NC(=S)N/N=C/c2ccc(F)cc2)cc1OC,0.63µM*,0,-6,10%,2.5µM*
CCOC(=O)c1cnc2ccc(OCC)cc2c1N(C)Cc1ccccc1,14µM*,10,-6,2%,?
Cc1nn(CCc2n[nH]c(=S)n2-c2ccc(F)c(Cl)c2)c(C)c1[N+](=O)[O-],7.1µM*,-1,1,-5%,?
COc1cccc(-c2nccc(NCc3ccccc3)n2)c1,-2%,.,.,.,-2%
CSc1sc(C(=O)N(C)C)c2c1S(=O)(=O)N(C)c1ccccc1-2,2%,4,4,-4%,4%
